In all, about 65,000 compounds went through this assay and about 320 (0.49%) were called active.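 How the source made its calls: active means the 320 compounds with the highest percent inhibition in the single-dose primary screen, excluding strongly autofluorescent ones (cut at about 32% in these data); inactive means the rest, inconclusive results apart.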 Many of the other results were omitted from the sample, so actives are more common in it than they were.

The test system of this assay is diphosphomevalonate decarboxylase (Streptococcus pneumoniae D39). Briefly: diphosphomevalonate decarboxylase activity blockers – biochemical, PK/LDH-coupled NADH fluorescence, primary screen (AID 556).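 On inhibition: kinetic rate of NADH fluorescence loss reporting ADP formed by the decarboxylase; 0% = full reaction rate with carrier and 100% = no-substrate background rate.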 Conditions: purified DPM-DC, at 10 µM; stronger effect = higher value unless noted.
By inhibition is commonly meant the share of the control response that was lost under treatment. Take `Cc1cc(C)nc(SCc2nnc(SCC(=O)OC3CCCCC3)o2)n1`: the inhibition entry is “inactive”.
With `COc1ccc2[nH]c(=O)c(CN(CC3CCCO3)C(=O)Nc3ccccc3)cc2c1` (centres undefined), the inhibition is 33% (active).
On to `Cc1ccc(C(=O)N2CCCCCC2)cc1Br`, for which the inhibition entry was “inactive”.
As to `Cc1ccc(N(C(=O)CC2NC(=O)NC2=O)C2(C(=O)NC3CCCC3)CCCCC2)cc1` (centres undefined), the inhibition result is “inactive”.
For the compound `O=C(O)CCCC(=O)Nc1ccccc1-n1ccnc1`, the inhibition entry is “inactive”.
With `CCOc1ccc(-c2nnn(CC(=O)N3CCN(c4ccc(F)cc4)CC3)n2)cc1OCC`, the inhibition is 0% [measured here: pilot screen trials, stronger effect = higher value] and the call was inactive.
Turning to `CCOC(=O)c1sc(NC(=O)c2cc(S(=O)(=O)N3CCOCC3)ccc2C)nc1C`, the inhibition was 11% (inactive).
For `O=C(c1cc(-c2cccc(O)c2)on1)N1CCc2ccccc2C1`, the inhibition is 1% (inactive).
Same read-out and setting: the figure for `COc1cccc(C2/C(=C(/O)c3ccncc3)C(=O)C(=O)N2CCCN(C)C)c1` (centres undefined) is 16% (inactive); for `CCOC(=O)CSc1nccc(N(C)C)c1C#N` it is “inactive”; for `CSc1ccc(NC(=O)N2CC(C)OC(C)C2)cc1` (centres undefined) it is “inactive”.
In the case of `CCOC(=O)c1c(-n2cnnn2)sc(C)c1C`, the inhibition is 2% (inactive).
For the compound `Cc1cc(=O)cc(C)[nH]1`, the inhibition was 42% (active).
The same measure, in the same setting: the figure for `CCOc1ccc(/C(O)=C2/C(=O)C(=O)N(Cc3cccnc3)C2c2ccc(N(C)C)cc2)c(C)c1` (centres undefined) is 2% (inactive).
Turning to `O=C(Oc1ccccc1)c1ccc2nccnc2c1`, the inhibition result is “inactive”.
Turning to `COc1ccc2[nH]c(=O)c(CN(Cc3nnnn3CCc3ccccc3)CC3CCCO3)cc2c1` (centres undefined), the inhibition was 2% (inactive).
Same read-out and setting: under `COc1ccc(OC)c(NC(=O)CN2CCN(C(=O)c3ccco3)CC2)c1` stands “inactive”; under `COc1ccc(S(=O)(=O)N2CCC(C(=O)N3CCc4ccccc4C3)CC2)cc1OC`, “inactive”.
On to `O=C1NC2(CCCCC2)N=C1c1ccccc1`, for which the inhibition entry is “inactive”.
Consider `CC(=O)NCC(=O)N(C)C(C(=O)Nc1ccc2c(c1)OCCO2)c1ccccc1` (centres undefined), for which the inhibition entry was “inactive”.
In the case of `CC1(C)CC(CCC(=O)Nc2ccccc2Cl)C(=O)O1` (centres undefined), the inhibition entry is “inactive”.
With `COc1ccc(-n2c(Cc3cccn3C)nnc2SCC(=O)Nc2cc(C)cc(C)c2)cc1`, the inhibition entry is “inactive”.
Still for that read-out and setting: under `N#CCCN1CCN(S(=O)(=O)c2ccc(S(=O)(=O)N3CCCC3)cc2)CC1` stands 7% (inactive); under `O=C(O)c1ccc(-n2cccc2)cc1O`, 1% (inactive); under `Cc1cc(C)cc(OCc2nnc(SCC(=O)OC3CCCCC3)o2)c1`, “inactive”.
As to `CC(C)c1nc(-c2ccccn2)no1`, the inhibition result is “inactive”.
As to `Cc1cc(=O)[nH]c(=S)[nH]1`, the inhibition entry was “inactive”.
Consider `Cc1oc(-c2ccccc2F)nc1CS(=O)(=O)CC(=O)NCCCN(C)C1CCCCC1`, for which the inhibition was 9% (inactive).

(Values after PubChem BioAssay AID556 (SRMLSC, 2006).)
